The panel holds about 79,000 compounds, 15% with a hit somewhere; the sample as a whole holds those more often. Unmarked numbers belong to inactive results. Calls of active or inactive are those of the source. Cut-off read from the data, not from the text of the source: active = growth inhibition above about 70%; inactive = the rest.
Key:
[1] = NCI Yeast Anticancer Drug Screen. Data for the rad50 strain (AID 155);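 note: 0% = growth of vehicle-only cultures of the same strain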; settings: S. cerevisiae rad50 strain growth inhibition, active compounds read high
Outline: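 Readout: growth inhibition relative to vehicle-treated cultures. Compound exposure was carried out in a genetically defined yeast strain deficient in DNA damage repair.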

[2] = NCI Yeast Anticancer Drug Screen. Data for the mec2-1 strain (AID 157); settings: S. cerevisiae mec2-1 strain, active compounds read high
Outline: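 Readout is yeast growth inhibition, normalised to vehicle-treated controls, in the mec2-1 strain exposed to compound.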

[3] = NCI Yeast Anticancer Drug Screen. Data for the sgs1 mgt1 strain (AID 161);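 note: 0% = growth of cultures given vehicle only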; settings: S. cerevisiae sgs1 mgt1 strain, active compounds read high
Outline: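 Growth of a repair-deficient yeast mutant was monitored after compound treatment and expressed as inhibition relative to vehicle-treated cultures.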

[4] = NCI Yeast Anticancer Drug Screen. Data for the cln2 rad14 strain (AID 165);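 note: 0% = growth equal to vehicle treated cultures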; settings: S. cerevisiae cln2 rad14 strain, active compounds read high
Outline: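 Relative to vehicle controls, growth inhibition of compound-treated cln2 rad14 yeast was recorded.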

[5] = NCI Yeast Anticancer Drug Screen. Data for the bub3 strain (AID 167); settings: S. cerevisiae bub3 mutant strain, active compounds read high
Outline: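 Readout: yeast growth inhibition, expressed relative to vehicle-only wells. The test organism is a mutant strain from a panel with lesions in DNA repair or checkpoint genes.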

[6] = NCI Yeast Anticancer Drug Screen. Data for the mlh1 rad18 strain (AID 175); settings: S. cerevisiae mlh1 rad18 strain growth inhibition, active compounds read high
Outline: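 Test agents were incubated with a yeast strain of defined genotype (DNA damage repair defect). Inhibition of growth was derived by comparison with vehicle-exposed cultures.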

[7] = at 5.0 µM (retest, dose inferred, filed as 0.5)
[8] = at 50.0 µM (retest, dose inferred, filed as 5.0)

Row | Compound | growth inhibition [1, 7] | growth inhibition [1, 8] | growth inhibition ([1]; at 50.0 µM) | growth inhibition [2, 7] | growth inhibition [2, 8] | growth inhibition ([2]; at 50.0 µM) | growth inhibition [3, 7] | growth inhibition [3, 8] | growth inhibition ([3]; at 50.0 µM) | growth inhibition [4, 7] | growth inhibition [4, 8] | growth inhibition ([4]; at 50.0 µM) | growth inhibition [5, 7] | growth inhibition [5, 8] | growth inhibition ([5]; at 50.0 µM) | growth inhibition [6, 7] | growth inhibition [6, 8] | growth inhibition ([6]; at 50.0 µM)
1 | CCOC(=O)c1c(-c2ccccc2)csc1NC(=O)CBr | 22% | 98% (active) | 99.1% (active) | 11% | 99% (active) | 98.3% (active) | 30% | 99% (active) | 52.5% | 3% | 98% (active) | 91.8% (active) | 7% | 97% (active) | 94.2% (active) | 49% | 98% (active) | 99.2% (active)
2 | CCCCCC(=O)/C=C/c1ccc(C)cc1 | -155% | -162% | 82.6% (active) | -47% | -59% | 56.9% | -60% | -65% | 83% (active) | -59% | -80% | 75% (active) | -59% | -57% | 61.8% | -123% | -131% | 81.7% (active)
3 | Cc1cc(=O)oc2c(C)c3oc(CBr)cc3cc12 | -11% | 79% (active) | 54.1% | 4% | 67% | 62.7% | -17% | 64% | 69.8% | 32% | 56% | 66.2% | -4% | 67% | 65.4% | -2% | 75% (active) | 63.1%
4 | CC(C(O)c1ccccc1)[N+](=O)[O-] (stereo not given) | 67% | 96% (active) | 97% (active) | 8% | 41% | 29.2% | 6% | 53% | 55.1% | 3% | 63% | 28.1% | 1% | 78% (active) | 39.6% | 7% | 74% (active) | 38.5%
5 | C1CSCCCSCCCSCCCSCCCSC1 | 17% | 24% | 31.2% | 8% | 17% | 21.4% | 7% | 20% | 27.5% | 9% | 22% | 47.4% | 22% | 28% | 25.1% | 15% | 36% | -10.8%
6 | CCCCCCC(C)c1ccccc1O (stereo not given) (tested in a mixture with another compound) | 25% | 96% (active) | 92.2% (active) | 24% | 100% (active) | 94% (active) | 25% | 100% (active) | 94% (active) | 25% | 100% (active) | 93.6% (active) | 37% | 99% (active) | 93% (active) | 38% | 99% (active) | 92.2% (active)
7 | Clc1ccccc1CN1COc2c(ccc3cccnc23)C1 | 9% | 21% | 69% | 12% | 16% | 32.9% | 7% | 51% | 55.5% | 0% | 44% | 13.3% | 7% | 31% | 26.1% | 19% | 72% (active) | 41.6%
8 | COc1ccc(N=N/N=c2\sc3cc(OC)ccc3n2C)cc1 | 7% | 80% (active) | 29.4% | 3% | 46% | 5.1% | -2% | 22% | 11.9% | -2% | 63% | 24.5% | -5% | 36% | -3.4% | -6% | 71% (active) | 46.8%
9 | C/C=c1/[nH]c(=O)/c(=C\c2ccccc2)[nH]c1=O | -3% | 9% | 11.3% | 2% | -1% | -3.8% | -2% | 2% | -5.45% | 3% | -2% | 24.6% | -2% | -4% | -7.35% | 24% | 1% | 4.35%
10 | CN(C)CC(CN(C)C)C(=O)c1ccc(Oc2ccccc2)cc1 | 75% (active) | 99% (active) | 99.5% (active) | 75% (active) | 99% (active) | 99.7% (active) | 85% (active) | 99% (active) | 99.4% (active) | 33% | 99% (active) | 99.6% (active) | 69% | 99% (active) | 99.5% (active) | 90% (active) | 99% (active) | 99.4% (active)
11 | OCC(CO)C1c2cccc3ccc4cccc1c4c23 | 0% | 30% | 64.5% | -3% | 24% | 17.8% | -2% | 46% | 85.7% (active) | -6% | 37% | 67.3% | 13% | 42% | 53.5% | -4% | 49% | 81.4% (active)
12 | O=C(NNc1nc(-c2ccccc2)cs1)Nc1ccccc1 | 30% | 54% | 77.2% (active) | 19% | 44% | 90.1% (active) | 99% (active) | 98% (active) | 88.5% (active) | 98% (active) | 97% (active) | 23.6% | 99% (active) | 97% (active) | 83.8% (active) | 48% | 66% | 75.1% (active)
13 | CCCCNCCCCCCCCCCCl | 47% | 98% (active) | 99% (active) | 65% | 99% (active) | 96.5% (active) | 79% (active) | 99% (active) | 98.8% (active) | 60% | 98% (active) | 64.8% | 56% | 99% (active) | 97.2% (active) | 84% (active) | 99% (active) | 98% (active)
14 | CC(C)(C)c1ccc(O)c(C2CCCCC2)c1 | 5% | 99% (active) | 99.3% (active) | -3% | 100% (active) | 99.7% (active) | -1% | 99% (active) | 99.5% (active) | -3% | 99% (active) | 99.5% (active) | 2% | 99% (active) | 96.4% (active) | -1% | 100% (active) | 99% (active)
15 | CC(C)=Cc1cc2c(cc1O)CCC1C2CC[C@@]2(C)C1CC[C@@H]2O (stereo not given in full) | 14% | 16% | 41.2% | -5% | 24% | 60.1% | -14% | 8% | 71% (active) | 7% | 29% | 78.6% (active) | -29% | 22% | 45.8% | -1% | 23% | 54.2%
16 | CCCCCCCCCCCCCCCCNC(=S)N/C=C(/C#N)C(=O)OC | 78% (active) | 99% (active) | 99% (active) | 89% (active) | 99% (active) | 99.2% (active) | 39% | 99% (active) | 99.2% (active) | 67% | 98% (active) | 98.8% (active) | 99% (active) | 99% (active) | 99.4% (active) | 57% | 99% (active) | 99.2% (active)
17 | COC(=O)c1[nH]c(=O)c(C#N)c(C(=O)OC)c1C(=O)c1ccc(Cl)c(Cl)c1 | -19% | 90% (active) | 97% (active) | -18% | 55% | 73% (active) | 23% | 72% (active) | 95.4% (active) | 3% | 61% | 46.1% | -22% | 90% (active) | 79.5% (active) | -12% | 90% (active) | 93.9% (active)
18 | CCOc1cc(/C=N/NC(=S)NC23CC4CC(CC(C4)C2)C3)ccc1O | -3% | 11% | 40.6% | -5% | 30% | 40.5% | 0% | 61% | 41.3% | 49% | 16% | 45.1% | -7% | -100% | 9.55% | 1% | 29% | 47.6%
19 | CC(C)(c1ccccc1)c1ccc2[nH]c(C(C)(C)c3ccccc3)c(CC(=O)O)c2c1 | 2% | 93% (active) | 93.7% (active) | 10% | 80% (active) | 69.5% | 10% | 96% (active) | 85.7% (active) | 0% | 95% (active) | 96% (active) | -3% | 96% (active) | 94.8% (active) | 17% | 96% (active) | 96% (active)
20 | CN(C=O)c1ccc2c(c1)Cc1ccccc1-2 | 14% | 80% (active) | 47.7% | 4% | 22% | 24.8% | 27% | 82% (active) | 44.9% | 2% | 40% | 58.8% | 15% | 55% | 22.2% | 13% | 74% (active) | 82% (active)

From PubChem BioAssay (NCI)
